Bioassay records (PubChem)
VP16 counter = counter-screen for ROR gamma inhibitors: Gal4-VP16 reporter; Drosophila S2 Gal4-VP16 UAS-luciferase, luminescence, 20 h; Potency, µM (top dose mostly 53.6 µM), for the others: at the top dose activity, negative = inhibition, most hits filed as inhibitors; actives 3.5% (n = 310,000);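 further: Gal4-VP16 expression switched on by copper sulfate through the metallothionein promoter; potency means the concentration at half of the fitted maximal effect; on the % scale 0 is the no-effect control and ±100 the full control effect; nearly all actives have a fitted effect of over 50% in size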
a7 integrin act = activates integrin-mediated alleviation for muscular dystrophy. alpha7betagal myoblasts, beta-gal FDG fluorescence, 48 h. Potency, µM (titrated, usually from 38.3 µM), for inactives: at the highest dose activation, actives largely listed as activators. actives 0.064% (n = 350,000). AID 624291;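 further: potency means the concentration at half of the fitted maximal effect; 100% = response of the positive control SU9516; nearly all actives have a fitted effect of over 60% in size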
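Alpha7betagal+/- myoblasts (passage 13) were plated 16-24 hr, then exposed to compounds (1:260 dilution of DMSO stock) for 48 hours at 37C. After MPER lysis, β-galactosidase reporter activity was read as FDG fluorescence (ex 480/em 540) after 30 minutes.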
RORgamma inh = inhibitors of mouse ROR gamma transcriptional activity. P51450. Drosophila S2 Gal4-RORgamma UAS-luciferase reporter, 20 h. Potency, µM (series often up to 53.6 µM), for inactives: at the highest dose activity change, negative = inhibition, hits mostly inhibitors. actives 5.4% (n = 310,000); further: potency means the concentration at half of the fitted maximal effect; on the % scale 0 is the no-effect control and ±100 the full control effect; nearly all actives have a fitted effect of over 60% in size
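Compounds are pin-transferred onto Drosophila Schneider cells expressing a copper-inducible Gal4–ROR gamma transactivation domain fusion. After 1 hr, copper sulfate is added to 700 uM final; luciferase is read 20 hr later.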
Giardia killer = kills Giardia lamblia. Giardia lamblia trophozoite viability. AID 540267. actives 0.15% (n = 340,000). activity change, % at 7.66 µM, hits read low; in the data active means activity change below about -80%; inconclusive means between about -30% and that limit;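 further: parasites exposed to compound for two days anaerobically before the ATP read; on the % scale 0 is the no-effect control and ±100 the full control effect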
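Each well holds 100 Giardia trophozoites and compound. After two days (48 hrs) at 37 deg C in anaerobic conditions, ATP is quantified by luminescence.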
ERG-DNA inh = blocks human ERG Ets domain binding to DNA. fluorescence polarization, His-ERG Ets domain / labelled DNA. P11308. actives 0.028% (n = 370,000). Potency, µM (titrated, usually from 76.9 µM), for inactives: at the top dose FP activity, negative = inhibition, hits mostly inhibitors. AID 624246; active means well fitted inhibition curve with a large enough effect in the polarisation, with a control signal flat; inconclusive means small, poorly fitted or top-dose-only effect, or effect the other way, or a change in a side signal; inactive means no such curve, though single readings can be large or run the other way; the % refers to the polarisation;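 further: polarization taken with two DNA probes labelled with fluorescein and Texas red; potency means the concentration at half of the fitted maximal effect; % of control where 0% means no effect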
Target sequence (P11308 whole entry, looked up, the tested form may be a part): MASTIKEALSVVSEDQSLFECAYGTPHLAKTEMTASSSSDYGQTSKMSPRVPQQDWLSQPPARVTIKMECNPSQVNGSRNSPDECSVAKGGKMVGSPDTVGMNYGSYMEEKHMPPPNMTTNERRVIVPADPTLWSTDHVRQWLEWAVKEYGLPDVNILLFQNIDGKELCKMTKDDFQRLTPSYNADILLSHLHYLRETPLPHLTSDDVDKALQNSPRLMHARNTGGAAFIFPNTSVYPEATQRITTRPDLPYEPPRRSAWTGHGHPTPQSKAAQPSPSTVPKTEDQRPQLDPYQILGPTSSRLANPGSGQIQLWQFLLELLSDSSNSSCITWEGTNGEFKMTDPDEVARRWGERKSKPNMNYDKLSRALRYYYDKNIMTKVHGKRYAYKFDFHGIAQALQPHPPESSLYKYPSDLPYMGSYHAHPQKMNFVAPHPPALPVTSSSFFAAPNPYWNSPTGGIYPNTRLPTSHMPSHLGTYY
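His-tagged ERG Ets domain (1 uM in the protein solution; 300mM KCl, 50mM Tris-HCl, 1mM EDTA, 1mM DTT, pH 7.5) received compound, then a probe mix of 5 nM fluorescein-DNA and 100nM Texas-615-DNA. Fluorescence polarization was read for both dyes.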
Starred values were filed as active, the others as inactive; ? = inconclusive; · = not tested or not shown; [ ] = remark or other dose. This is one part of a sample in which hits are shown more often than they occur. Unless noted, the call rests on the fitted dose curve; in most records, active means well fitted curve in the direction sought with a large enough effect; inconclusive means small, poorly fitted or top-dose-only effect, or another doubt; inactive means no such curve, though single readings can be large; an effect the other way counts as inactive or inconclusive.

SMILES | VP16 counter | a7 integrin act | RORgamma inh | Giardia killer | ERG-DNA inh
Cc1cc(=O)oc2cc(NC(=O)[C@H](CCCCN)NC(=O)[C@H](CC3CCCCC3)NC(=O)OCC3c4ccccc4-c4ccccc43)ccc12 | -14% | · | 7% | · | ·
O=C(NN=C1c2ccccc2-c2ccccc21)c1ccccn1 | 4.5µM* | -1% | 3.2µM* | -5 | 0%
Cc1nc2c(O)cccc2cc1CO | ? | 0% | 10µM* | -19 | 8%
Cc1cc(Nc2ccccc2)n(-c2ccccc2)n1 | 11% | -11% | -6% | 5 | 4%
CCCn1c(N)c(C(=O)CSc2nc3ccccc3c(=O)n2Cc2ccccc2)c(=O)[nH]c1=O | ? | 2% | 5µM* | -16 | 6%
CC1(C)CC(=O)C=C(NNC(=O)c2ccccc2O)C1 | 11µM* | 31% | 13µM* | ? | 5%
C=CCNC(=S)N/N=C1\CCS(=O)(=O)c2ccccc21 | ? | 21% | 18µM* | 0 | -1%
CCN(CC)c1ccc(-c2nc(-c3ccccn3)no2)cc1[N+](=O)[O-] | · | · | · | · | -3%
Cc1ccc(-n2c(-c3ccncc3)n[nH]c2=S)cc1 | -7% | 28% | 11µM* | 0 | 13%
CCc1nc2cccnc2n1-c1ccc(CC(=O)Nc2cccc(C)c2C)cc1 | · | · | · | · | -1%
CCn1c(C)nc2cc(S(N)(=O)=O)ccc21 | -9% | 1% | 4% | -20 | -4%
CCn1c(=N)n(CC(=O)C23CC4CC(CC(C4)C2)C3)c2ccccc21 | 8.9µM* | -1% | 4µM* | -10 | -9%
Cc1ccc(-c2nnc(Nc3ccc4c(c3)OCO4)c3ccccc23)cc1S(=O)(=O)NC(C)C | 0% | 29% | ? | -6 | 3%
O=C(Nc1ccc(Cl)cc1)Nc1ccc(N2CCOCC2)cc1 | 9% | -7% | 21% | -3 | 8%
CCOc1cc(/C=C2\SC(=S)N(N3CCOCC3)C2=O)ccc1O | -6% | -18% | 6% | -14 | 61%
O=C(O)c1ccc(Nc2ccc3nonc3c2[N+](=O)[O-])cc1 | -5% | 17% | -15%[1.91 µM] | -26 | -2%
CN(C)c1nc(N)nc(CSc2nnnn2C)n1 | 9% | 20% | 28% | -14 | -3%
CC1=CC(C)(C)N2C(=O)C3(SCC(=O)N3c3ccc(F)cc3)c3cc(C)cc1c32 (centres undefined) | 0% | 1%[7.66 µM] | 16µM* | 8 | 2%
CCCCOC(=O)c1cc2c(cn1)[nH]c1ccccc12 | 32µM* | · | 16µM* | · | ·
CCNC(=O)NC(=O)C(C)OC(=O)CCCSc1nc2ccccc2s1 (centres undefined) | 4.5µM* | 0% | ? | -14 | -3%
CC(C)(C)OC(=O)NS(=O)(=O)Nc1ccccc1Br | -6% | · | 8% | 8 | ·
COc1ccc(-n2c(-c3ccc(C)cc3)n[nH]c2=S)cc1 | 3.2µM* | 9% | 1.4µM* | -17 | -1%
c1ccc(CN=C2NN=C(c3ccccc3)CS2)cc1 | -76% | -8% | ? | 2 | -1%
O=C1OC(Sc2ccccc2)(c2ccccc2)c2ccccc21 (centres undefined) | · | 5% | · | -11 | 2%
O=Cc1s/c(=N\S(=O)(=O)c2ccccc2)n(CCCCl)c1Cl | ? | -62% | 5µM* | -3 | 6%
SMILES | VP16 counter | a7 integrin act | RORgamma inh | Giardia killer | ERG-DNA inh
CCN(CC)S(=O)(=O)c1cc(OC)ccc1N=Nc1ccc(O)c2ncccc12 | 1.3µM* | -41% | 1.3µM* | -5 | 3%
CC(C)c1nnc(NC(=O)c2nc(S(=O)(=O)Cc3ccccc3F)ncc2Cl)s1 | 3.5µM* | -66% | 7.9µM* | ? | 8%
O/N=C/c1ccc2cccc(O)c2n1 | ? | -13% | 11µM* | 1 | 7%
O=C(NCC(=O)N1CCN(C(=O)c2ccco2)CC1)c1ccc(Br)cc1 | -9% | 12% | -2% | 5 | 21%
C[n+]1ccccc1/C=N\O | 3%[17 µM] | · | 3%[2.98 µM] | · | ·
CSc1nc2nc3c(cc2c(=O)n1-c1ccccc1C)COC(C)(C)C3 | 1% | -10% | 3% | ? | -1%
N#Cc1ccc(CSc2nnc(-c3ccc(Br)cc3)o2)cc1 | · | · | · | · | 2%
COc1ccc(-n2nc([N+](=O)[O-])c(=NCCc3ccc(C)cc3)n2O)cc1 | 4% | -9% | 23% | -93* | -10%
COc1ccc(N(CC(C)C)S(=O)(=O)c2nnc(NC(=O)c3ccco3)s2)cc1 | 2% | -13% | 41% | -28 | -9%
O=S(=O)(NCCc1csc2nc(-c3ccccc3)nn12)c1cc(F)ccc1F | · | · | · | · | -3%
COc1ccc(Cl)cc1NC(=O)c1[nH]nc(OC)c1[N+](=O)[O-] | -1%[10 µM] | -38% | 3.5µM* | 4 | -4%
Cc1ccc(Nc2c([N+](=O)[O-])ccc3c2=NC2(CCCCC2)N=3)cc1 | -16% | -11% | 7.9µM* | 7 | 6%
O=C(N/N=C(\c1ccccc1)c1cccnc1)c1ccc(O)cc1 | 7% | -21% | 12% | -15 | -2%
O=[N+]([O-])c1ccc(CN2CCN(c3ccc(Cl)cc3)CC2)o1 | 5% | 19% | -12% | -94* | 7%
Cc1oc2cc3c(C(=O)N4CCCCC4)c(C)oc3cc2c1C(=O)N1CCCCC1 | ? | -11% | 2µM* | -12 | ·
O=C(c1ccccc1)c1ccccc1 | -5% | -12% | -17% | 7 | -2%
COc1ccc(/C=C/C(=O)NC(=S)NNC(=O)c2cccs2)cc1 | 22µM* | -12% | 2µM* | -23 | 4%
CC(C)C(=O)N1CCN(c2nc(-c3ccc(Cl)cc3)cs2)CC1 | 0% | -35% | -2% | -15 | 8%
CCCCS(=O)(=O)/C=C\C=C/S(=O)(=O)CCCC | 0.89µM* | -70% | 0.71µM* | -17 | -6%
Cc1ccc(NC(=S)NC2CCN(Cc3ccccc3)CC2)cc1C | ? | -17% | 11µM* | -15 | -5%
COc1ccccc1N1CCN(C(=O)CSc2nc3ccccc3nc2N2CCC(C)CC2)CC1 | -4% | 44% | -11% | 8 | -7%
COCCCNC(=S)N/N=C/c1ccc(OC)c(Br)c1 | 11µM* | -14% | 1µM* | 20 | 0%
O=C(NC(NC1CCS(=O)(=O)C1)C(=O)c1cccs1)c1ccccc1 (centres undefined) | 6% | -27% | 1% | -5 | 5%
